Here are results for seven molecules from PubChem BioAssay.

Calls of active or inactive are those of the source.

The test system of assay [1] is Human papillomavirus type 1a protein E7 (residues 44-93). In words: small molecules binding HPV E7 44-93 – biochemical, small-molecule microarray, residues 44-93, 635 nm fluorescence, primary screen (AID 1108).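 Also: E7 fragment applied at 1 µg/mL in TBST for 1 h at 4 C; score combines spot fluorescence with its signal to noise ratio.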 The conditions noted are these: fluorescence 635 nm, higher = more signal.
Assay [2] in a line: hepatitis C replication reporter changes, two-sided – Huh7 cells, luciferase reporter, HCV replication inhibitor project, primary screen (AID 1109).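 Also: huh7 hepatoma cells harbouring a luciferase neomycin HCV replicon reporter; luciferase luminescence as measure of HCV replicon replication; test concentration not given here.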 Conditions: Huh7 HCV replicon luciferase reporter, 48 h; higher = more signal. (Reporter assays use an easily measured gene product as a stand-in for the process of interest.)
For assay [3], the target named is Left-right determination factor 2 (Homo sapiens) (UniProt O00292). In words: small molecules binding LEFTY2 protein – biochemical, small-molecule microarray, 635 nm fluorescence scan, primary screen (AID 1110). Conditions: higher = more signal.
Sequence of Left-right determination factor 2 (Homo sapiens) (O00292 whole entry, looked up): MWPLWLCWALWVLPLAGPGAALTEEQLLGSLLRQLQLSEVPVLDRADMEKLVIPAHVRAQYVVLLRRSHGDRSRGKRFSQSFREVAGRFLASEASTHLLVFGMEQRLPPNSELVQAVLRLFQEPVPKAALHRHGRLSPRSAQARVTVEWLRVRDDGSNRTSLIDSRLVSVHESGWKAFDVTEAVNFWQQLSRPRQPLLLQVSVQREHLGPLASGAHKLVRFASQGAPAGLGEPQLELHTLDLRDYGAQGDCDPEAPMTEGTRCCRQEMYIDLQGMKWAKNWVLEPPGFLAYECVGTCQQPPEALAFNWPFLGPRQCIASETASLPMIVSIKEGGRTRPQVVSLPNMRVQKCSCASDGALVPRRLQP
Assay [4] concerns the target Calmodulin-1 (Homo sapiens) (UniProt P0DP23). Put plainly: small molecules binding calmodulin-1 with EGTA – biochemical, small-molecule microarray, Cy5-labelled CALM1, profiling panel (AID 1111).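 Also: labelled calmodulin applied in Tris saline Tween buffer holding calcium plus EGTA and DTT.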 Conditions: Cy5-CALM1 binding fluorescence, higher = more signal.
Assay [5] shares this target. Put plainly: small molecules binding Ca-loaded calmodulin-1 – biochemical, small-molecule microarray, Cy5-labelled CALM1, plus calcium, artefact control for SMM control-protein annotation, profiling panel (AID 1112).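 Also: score merges spot fluorescence with signal to noise from triplicate slides.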 The conditions noted are these: Cy5-CALM1 binding fluorescence, higher = more signal.
A short description of assay [6]: probe aWnt5a binding to arrayed compounds – biochemical, biotinylated probe, 635/667 nm fluorescence, primary screen (AID 1113).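 Also: score merges 667 nm fluorescence intensity with signal-to-noise per printed feature.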 The conditions noted are these: small-molecule microarray, higher = more signal.
Assay [7] is described as follows: probe aShh binding to arrayed compounds – biochemical, biotinylated probe, 635/667 nm fluorescence, primary screen (AID 1114).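 Also: probe is biotin-labelled aShh protein from a stem cell growth factor screen; measures binding of labelled protein to compounds printed on the slide; score merges feature fluorescence at 667 nm with signal-to-noise.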 Conditions: small-molecule microarray, higher = more signal.
A short description of assay [8]: probe aNog binding to arrayed compounds – biochemical, biotinylated probe, 635/667 nm fluorescence, primary screen (AID 1115).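 Also: probe is biotinylated aNog protein used at 0.15 µg/mL for 1 h at 4 C; z-score combines 667 nm fluorescence of each spot with its signal to noise.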 Conditions: small-molecule microarray, higher = more signal.
The target in assay [9] is Torsin-1A-interacting protein 1 (Homo sapiens) (UniProt Q5JTV8). Put plainly: compound microarray binding of lysate hLAP1 – cell lysate, small-molecule microarray, COS7 lysate, 635/667 nm fluorescence, primary screen (AID 1116). Conditions: 635 nm fluorescence, higher = more signal.
Sequence of Torsin-1A-interacting protein 1 (Homo sapiens) (Q5JTV8 whole entry, looked up): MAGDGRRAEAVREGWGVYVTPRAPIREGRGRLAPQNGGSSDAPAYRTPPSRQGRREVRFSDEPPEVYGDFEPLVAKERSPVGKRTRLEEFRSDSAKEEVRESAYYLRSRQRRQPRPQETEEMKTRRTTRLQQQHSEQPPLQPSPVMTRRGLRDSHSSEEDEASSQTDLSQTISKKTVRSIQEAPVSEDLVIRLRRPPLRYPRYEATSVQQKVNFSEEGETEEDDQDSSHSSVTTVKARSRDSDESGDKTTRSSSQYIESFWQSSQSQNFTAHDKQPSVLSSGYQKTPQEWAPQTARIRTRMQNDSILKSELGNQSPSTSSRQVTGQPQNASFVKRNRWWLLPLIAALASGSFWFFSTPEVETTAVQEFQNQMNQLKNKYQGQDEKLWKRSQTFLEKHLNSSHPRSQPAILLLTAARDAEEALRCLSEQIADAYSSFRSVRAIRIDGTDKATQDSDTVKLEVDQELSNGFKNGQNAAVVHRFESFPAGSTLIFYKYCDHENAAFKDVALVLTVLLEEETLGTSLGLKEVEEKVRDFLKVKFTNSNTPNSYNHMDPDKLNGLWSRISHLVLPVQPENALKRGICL
Assay [10] deals with Alpha-bungarotoxin (Bungarus multicinctus) (UniProt P60615). Put plainly: compounds binding labelled alpha-BTX control protein – biochemical, small-molecule microarray, Alexa647 label, 635/667 nm fluorescence, artefact control for SMM control protein annotation, profiling panel (AID 1117). The conditions noted are these: alpha-BTX-A647 binding fluorescence, higher = more signal.
Sequence of Alpha-bungarotoxin (Bungarus multicinctus) (P60615 whole entry, looked up): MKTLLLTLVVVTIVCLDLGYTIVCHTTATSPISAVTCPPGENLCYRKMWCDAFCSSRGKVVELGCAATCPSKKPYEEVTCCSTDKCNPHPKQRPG

The next assay has as its target Albumin (Bos taurus) (UniProt P02769). Put plainly: compounds binding labelled BSA control protein – biochemical, small-molecule microarray, Alexa647 label, 635/667 nm fluorescence, artefact control for SMM control protein annotation, profiling panel (AID 1118).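 Also: score merges 667 nm emission intensity and signal-to-noise per printed compound spot.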 The conditions noted are these: BSA-A647 binding, fluorescence 635 nm, higher = more signal.
A short description of assay [11]: probe aXIP binding to arrayed compounds – biochemical, NeuroSMM set, 635/667 nm fluorescence, primary screen (AID 1119).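 Also: probe is the protein aXip251-270 applied at 1 µg/mL to compound-printed slides; binding of probe to printed compounds measured as 667 nm fluorescence plus signal to noise.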 Conditions: small-molecule microarray, higher = more signal, called active from +8 up or from −8 down.
Assay [12] in a line: probe aNOTCH3 binding on compound microarray – biochemical, small-molecule microarray, 635/667 nm fluorescence, primary screen (AID 1120).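 Also: probe is a biotin-tagged antibody raised against NOTCH3 rather than NOTCH3 protein; score merges spot fluorescence near 667 nm with spot signal to noise.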 The conditions noted are these: higher = more signal.
A short description of assay [13]: probe aNOTCH2 binding on compound microarray – biochemical, small-molecule microarray, 635/667 nm fluorescence, primary screen (AID 1121).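 Also: score merges feature fluorescence read at 667 nm with its signal to noise.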 The conditions noted are these: higher = more signal.
For assay [14], the target named is Carbonic anhydrase 2 (Homo sapiens) (UniProt P00918). Put plainly: compounds binding carbonic anhydrase 2 – biochemical, small-molecule microarray, Alexa647-labelled CAII, profiling panel (AID 1122). Conditions: CAII-A647 binding fluorescence, higher = more signal.
The nature of assay [15]: COS7 lysate on small-molecule microarray, probe aHis, 635 nm (AID 1123).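 Also: z-score combines 667nm fluorescence intensity with signal-to-noise per printed compound spot.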 The conditions noted are these: COS7 cell lysate, fluorescence, higher = more signal.
Assay [16] is described as follows: probe aLAP1 signal on lysate-treated microarray – cell lysate, small-molecule microarray, COS7 lysate, primary screen (AID 1124).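 Also: lysate comes from COS7 cells expressing LAP1 and is applied at 0.3 µg/mL; score merges spot fluorescence near 667 nm with signal-to-noise over triplicate slides.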 The conditions noted are these: probe aLAP1, fluorescence, higher = more signal.
In a further assay the test system is Sam68 (KHDRBS1). In words: compounds binding KHDRBS1 protein – biochemical, small-molecule microarray, 635 nm fluorescence, primary screen (AID 1125).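 Also: score merges 667 nm channel intensity with signal to noise over triplicate slides.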 Conditions: higher = more signal.
The subject of assay [17] is Chordin-like protein 2 (CHRDL2). In words: compounds binding chordin-like 2 – biochemical, small-molecule microarray, 635 nm fluorescence, primary screen (AID 1126).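 Also: printed compound slides probed with Chrdl2 protein at 4 µg/mL for 1 h at 4 C; score merges 667 nm emission intensity with signal to noise over three replicate slides.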 The conditions noted are these: fluorescence 635 nm, higher = more signal.
Assay [18] concerns the target Concanavalin-A (Canavalia ensiformis) (UniProt P02866). In words: compounds binding concanavalin A lectin – biochemical, small-molecule microarray, Alexa647 label, 635 nm, artefact control for SMM control protein annotation, primary screen (AID 1127).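 Also: z combines 667 nm emission intensity with signal-to-noise across three replicate slides.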 The conditions noted are these: ConA-A647 binding fluorescence, higher = more signal.

Sequence of Concanavalin-A (Canavalia ensiformis) (P02866 whole entry, looked up): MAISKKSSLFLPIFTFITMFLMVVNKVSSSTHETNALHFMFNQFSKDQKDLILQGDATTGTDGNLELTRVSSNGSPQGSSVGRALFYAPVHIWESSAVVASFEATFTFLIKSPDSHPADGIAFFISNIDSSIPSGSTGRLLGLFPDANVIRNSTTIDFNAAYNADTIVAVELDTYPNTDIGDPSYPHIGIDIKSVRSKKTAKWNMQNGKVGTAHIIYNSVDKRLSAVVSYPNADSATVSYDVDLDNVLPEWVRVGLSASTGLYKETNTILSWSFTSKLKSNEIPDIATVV
Sequence of Albumin (Bos taurus) (P02769 whole entry, looked up): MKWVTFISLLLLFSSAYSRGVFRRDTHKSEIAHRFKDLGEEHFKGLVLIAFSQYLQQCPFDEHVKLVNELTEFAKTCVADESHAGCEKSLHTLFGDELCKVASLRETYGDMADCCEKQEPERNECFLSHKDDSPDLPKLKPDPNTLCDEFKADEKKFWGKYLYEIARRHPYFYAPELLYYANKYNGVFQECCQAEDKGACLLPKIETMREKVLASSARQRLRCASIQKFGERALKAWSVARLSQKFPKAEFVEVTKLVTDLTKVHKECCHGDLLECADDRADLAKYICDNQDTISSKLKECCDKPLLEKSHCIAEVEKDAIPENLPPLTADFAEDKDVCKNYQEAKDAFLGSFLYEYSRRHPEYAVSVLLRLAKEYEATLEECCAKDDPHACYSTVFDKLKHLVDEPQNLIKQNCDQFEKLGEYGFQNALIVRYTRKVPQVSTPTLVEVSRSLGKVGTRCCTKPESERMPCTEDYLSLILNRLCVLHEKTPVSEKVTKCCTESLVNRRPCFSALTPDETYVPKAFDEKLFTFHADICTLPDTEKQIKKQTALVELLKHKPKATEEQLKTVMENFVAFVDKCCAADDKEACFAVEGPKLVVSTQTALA

Regarding `C[N+](C)(C)CCCC[C@@H]1NC(=O)[C@@H]2C[C@H](C(=O)NCCCCCCNC(=O)CS)[C@H](c3ccc(O)cc3)N2C1=O`, the composite z-score in [1] is -0.421; in [3], -0.638; in [4], -0.4; in [5], -0.281; in assay [6] it was -0.237; in assay [7] it was -0.304. Further, the composite z-score was -0.0721 in assay [8]; 0.958 in assay [9]; 1.33 in [10]; 0.303 in the assay with Albumin (Bos taurus); -0.443 in [12]; -0.115 in [13]. The composite z-score was 0.82 in assay [14]; 0.443 in assay [15]; 0.596 in assay [16]; -0.731 with Sam68 (KHDRBS1); -0.377 in [17]; 0.871 in assay [18]. In assay [2], this molecule came in with a z-score of 0.164. Besides, in assay [11], the composite Z-score is 0.0896 (inactive).

Turning to `COc1ccc([C@H]2C[C@H]3C(Br)=C[C@@]2(CO)C(=O)[C@]32CO2)cc1`, the composite z-score in assay [1] is -0.368; in assay [3] it was 0.122; in [4] it was -0.282; in assay [5], -0.38; in [6], 0.0286; in assay [7], -0.262. Besides, the composite z-score was -0.0827 in assay [8]; 0.291 in [9]; 0.0471 in [10]; -0.613 with Albumin (Bos taurus); -0.103 in assay [12]; -0.0684 in assay [13]. The composite z-score in assay [14] is 0.0574; in assay [15], -0.128; in assay [16], 0.289; in the assay on Sam68 (KHDRBS1), -0.318; in assay [17], 0.282; in assay [18] it was 0.178. The molecule also showed a z-score in assay [2] of -2.02. Also, the composite Z-score in assay [11] was -0.0805 (inactive).

On to `COCCCNC(=O)[C@]1(Cc2ccccc2)N=C(c2ccc(OCCCO)cc2)O[C@@H]1c1ccccc1CN=[N+]=[N-]`, for which the composite z-score was 0.128 in assay [1]; -0.254 in assay [3]; 1.02 in assay [4]; 0.562 in assay [5]; 0.116 in assay [6]; 0.585 in assay [7]. For the same molecule, the composite z-score in [8] stood at 0.918; in assay [9], 2.48; in assay [10], 0.315; in the assay with Albumin (Bos taurus), 0.999; in [12], 0.16; in assay [13] it was 0.266. Also, the composite z-score in assay [14] is 0.694; in assay [15] it was 3.21; in [16], 0.465; with Sam68 (KHDRBS1), 1.28; in [17], -0.431; in assay [18] it was 1.16. The molecule also came in with a z-score in assay [2] of -2.18. In assay [11], the composite Z-score is -0.127 (inactive).

Consider `CN1C(=O)C2C=CC(C(O)c3ccccc3)N(N3CCCCC3)C2C1=O` (stereo not given), for which the composite z-score in assay [1] is 0.876; in [3] it was -0.203; in [4] it was 0.0777; in assay [5], -0.102; in assay [6], 0.28; in assay [7] it was 0.108. Besides, the composite z-score is -0.52 in [8]; 0.411 in assay [9]; 0.464 in assay [10]; 0.988 in the assay with Albumin (Bos taurus); 0.237 in [12]; 0.0521 in [13]. Besides, the composite z-score in [14] is 0.846; in [15], 2.37; in assay [16], 0.676; in the assay on Sam68 (KHDRBS1) it was 1.02; in assay [17], -0.409; in assay [18], 0.872. Also, in assay [2], the z-score is -0.379. In addition, the composite Z-score in [11] was -0.123 (inactive).

As for `CCCC=C(CCC)[C@@H](NC(=O)OCC(C)C)c1ccccc1`, the composite z-score in assay [1] was 0.861; in assay [3], -0.0453; in assay [4], 1.65; in assay [5], 0.438; in assay [6], 0.806; in assay [7], 0.717. Besides, the composite z-score in [8] is 1.99; in assay [9], 0.226; in [10], 0.703; with Albumin (Bos taurus) it was 0.923; in assay [12], 1.03; in [13], -0.0141. In addition, the composite z-score in assay [14] is 0.611; in assay [15], 1.6; in assay [16], -0.182; in the assay on Sam68 (KHDRBS1), 1.31; in assay [17], -1.42; in assay [18], 1.1. The z-score in assay [2] was -1.18. Further, the composite Z-score in [11] was -0.254 (inactive).

On to `COC(=O)[C@@]1(Cc2ccc(F)cc2)[C@H]2c3cc(C(=O)N(C)C)n(Cc4cc(C)n(C)n4)c3C[C@H]2CN1C(=O)c1ccccc1`, for which the composite z-score in [1] was 0.923; in assay [3] it was -0.476; in assay [4], 2.43; in assay [5], 0.669; in assay [6], 0.418; in [7], -0.0324. Besides, the composite z-score in [8] stood at 1.82; in assay [9] it was 2.58; in assay [10], 0.42; in the assay with Albumin (Bos taurus), 1.03; in assay [12], 0.19; in [13], 0.0552. Further, the composite z-score in assay [14] is 0.806; in assay [15], 3.08; in assay [16], 0.738; in the assay with Sam68 (KHDRBS1) it was 1.31; in assay [17], -0.141; in assay [18], 1.01. The same molecule showed a z-score in assay [2] of 0.107. Besides, the composite Z-score in assay [11] was 0.467 (inactive).

Regarding `COc1cc2c(cc1O)C(c1cccs1)N(Cc1cccc(OC(F)(F)F)c1)CC2` (stereo not given), the composite z-score was 1.14 in [1]; 0.0446 in [3]; 0.0759 in assay [4]; -0.194 in [5]; -0.0545 in [6]; -0.0709 in assay [7]. Moreover, the composite z-score in assay [8] was 0.0953; in assay [9] it was 0.0117; in assay [10], 0.422; with Albumin (Bos taurus), 0.899; in assay [12] it was -0.128; in assay [13] it was -0.148. Also, the composite z-score in [14] was 0.78; in assay [15], 2.6; in [16], 0.336; in the assay with Sam68 (KHDRBS1), 1.15; in assay [17], 0.375; in [18], 0.127. The z-score in [2] is -1.75. In [11], the composite Z-score is 0.934 (inactive).
